Measured values as given in PubChem BioAssay (EPA / NIEHS).
Active and inactive are the calls of the source. Rule for the calls: active = hit-call score of the fitted dose curve at least 0.9, where 1 is the maximum; inactive = score below 0.9.

Assays:
[1] = BSK_hDFCGF_SRB: Viability Assessment in the BioMAP Diversity Plus: hDFCGF Assay (AID 2283061); conditions: primary human foreskin fibroblasts;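 note: cells exposed to compound for 24 h before the read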
Outline: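 SRB-based viability read on primary human skin fibroblasts at 24 h: TCA fixation, 0.1% dye, 560 nm. Gain or loss of signal is fitted against the DMSO negative control.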

[2] = read-out: TIMP metallopeptidase inhibitor 1 (TIMP1), TIMP1 (gene 7076); assay: BSK_hDFCGF_TIMP1: BioMAP Diversity Plus: hDFCGF Assay for TIMP metallopeptidase inhibitor 1 (TIMP1) Biomarker Activity (AID 2283062); conditions: primary human foreskin fibroblasts; actives raise or lower the signal
Outline: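 Bidirectional curve fitting against DMSO baseline yielded this endpoint, based on ELISA detection of TIMP-1 in primary human foreskin fibroblasts exposed to compound for 24 h.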

[3] = read-out: Monokine induced gamma interferon (MIG), CXCL9 (gene 4283); assay: BSK_hDFCGF_MIG: BioMAP Diversity Plus: hDFCGF Assay for Monokine induced gamma interferon (MIG) Biomarker Activity (AID 2283063); conditions: primary human foreskin fibroblasts; actives raise or lower the signal
Outline: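 Endpoint derived by bidirectional fitting relative to DMSO; MIG quantified via ELISA in primary human foreskin fibroblasts harvested 24 h after dosing.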

[4] = read-out: Matrix Metallopeptidase 1 (MMP1), MMP1 (gene 4312); assay: BSK_hDFCGF_MMP1: BioMAP Diversity Plus: hDFCGF Assay for Matrix Metallopeptidase 1 (MMP1) Biomarker Activity (AID 2283064); conditions: primary human foreskin fibroblasts; actives raise or lower the signal
Outline: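 Primary human foreskin fibroblasts exposed to chemicals for 24 h; MMP1 measured by ELISA. Cytotoxicity tracked by SRB staining in parallel cultures; bidirectional fit relative to DMSO.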

[5] = read-out: Vascular cell adhesion molecule 1 (VCAM1), VCAM1 (gene 7412); assay: BSK_hDFCGF_VCAM1: BioMAP Diversity Plus: hDFCGF Assay for Vascular cell adhesion molecule 1 (VCAM1) Biomarker Activity (AID 2283065); conditions: primary human foreskin fibroblasts; actives raise or lower the signal;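 for AC50: VCAM-1 protein level quantified by ELISA after 24 h chemical exposure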
Outline: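 Measured after 24 h chemical treatment of primary human skin fibroblasts, VCAM-1 was detected by ELISA and concentration-response analysed in both directions versus DMSO vehicle.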

[6] = read-out: Plasminogen activator inhibitor-1 (PAI1), SERPINE1 (gene 5054); assay: BSK_hDFCGF_PAI1: BioMAP Diversity Plus: hDFCGF Assay for Plasminogen activator inhibitor-1 (PAI1) Biomarker Activity (AID 2283066); conditions: primary human foreskin fibroblasts; actives raise or lower the signal
Outline: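 Human foreskin fibroblast primary cells, 24 h chemical exposure; PAI-1 measured by ELISA. Bidirectional fitting relative to DMSO; parallel cultures stained with SRB for total protein to flag overt cytotoxicity.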

[7] = read-out: Intercellular Adhesion Molecule 1 (ICAM1), ICAM1 (gene 3383); assay: BSK_KF3CT_ICAM1: BioMAP Diversity Plus: KF3CT Assay for Intercellular Adhesion Molecule 1 (ICAM1) Biomarker Activity (AID 2283067); conditions: primary human keratinocytes with fibroblasts; actives raise or lower the signal
Outline: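 Bidirectional curve fitting against a DMSO baseline was applied to ICAM-1 ELISA signal from primary human skin co-cultures harvested 24 h after treatment, with SRB staining of parallel wells for overt cytotoxicity.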

[8] = read-out: Interferon-gamma inducible Protein 10 (IP10), CXCL10 (gene 3627); assay: BSK_KF3CT_IP10: BioMAP Diversity Plus: KF3CT Assay for Interferon-gamma inducible Protein 10 (IP10) Biomarker Activity (AID 2283068); conditions: primary human keratinocytes with fibroblasts; actives raise or lower the signal
Outline: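 ELISA read-out of IP-10 after 24 h chemical dosing of human skin primary co-culture (keratinocytes, foreskin fibroblasts). Gain or loss of signal relative to DMSO, bidirectional curve fit.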

[9] = BSK_KF3CT_SRB: Viability Assessment in the BioMAP Diversity Plus: KF3CT Assay (AID 2283069); conditions: primary human keratinocytes with fibroblasts;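 note: total protein by sulforhodamine B staining as a cytotoxicity measure; read 24 h after compound addition; fitted for both signal gain and loss against DMSO baseline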
Outline: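 Human keratinocyte and foreskin fibroblast co-culture exposed to chemical for 24 h. Total protein measured in parallel cultures by 0.1% sulforhodamine B staining after 10% TCA fixation, read at 560 nm; bidirectional fit relative to DMSO.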

[10] = read-out: Interleukin-1 alpha (IL1a), IL1A (gene 3552); assay: BSK_KF3CT_IL1a: BioMAP Diversity Plus: KF3CT Assay for Interleukin-1 alpha (IL1a) Biomarker Activity (AID 2283070); conditions: primary human keratinocytes with fibroblasts; actives raise or lower the signal
Outline: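 Primary human keratinocyte plus foreskin fibroblast co-culture, dosed and measured at 24 h in 96-well plates. IL-1a level quantified by ELISA; bidirectional fit relative to DMSO.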

Structure (SMILES)	outcome [1]	outcome [2]	outcome [3]	AC50 [4]	outcome [5]	outcome [6]	outcome [7]	AC50 [8]	AC50 [9]	outcome [10]	outcome [4]	outcome [8]	outcome [9]	AC50 [5]	AC50 [6]	AC50 [1]	AC50 [2]	AC50 [3]	AC50 [7]	AC50 [10]
CC(C)(O)c1cnn2c(-c3ccc(F)c(-c4c(F)cccc4C#N)c3)cnc2n1	inactive	inactive	inactive	6.43 µM (active)	inactive	inactive	inactive	23.2 µM (active)	33.2 µM (active)	inactive										
Nc1ccc([N+](=O)[O-])cc1	inactive	inactive	inactive		inactive	inactive	inactive			inactive	inactive	inactive	inactive							
CC(C)COC(=O)c1ccccc1C(=O)OCC(C)C	inactive	inactive	inactive			inactive	inactive			inactive	inactive	inactive	inactive	20 µM (active)						
c1ccc2c(c1)-c1cccc3cccc-2c13	inactive	inactive	inactive		inactive	inactive	inactive			inactive	inactive	inactive	inactive							
O=Cc1ccco1	inactive	inactive	inactive		inactive	inactive	inactive			inactive	inactive	inactive	inactive							
C[C@]12C=CC3=C4CCC(=O)C=C4CC[C@H]3[C@@H]1CC[C@@H]2O	inactive	inactive	inactive				inactive			inactive	inactive	inactive	inactive	27.7 µM (active)	0.164 µM (active)					
O=[N+]([O-])C(Br)(CO)CO				32.3 µM (active)				34.9 µM (active)	33.2 µM (active)					26.7 µM (active)	26.8 µM (active)	30.5 µM (active)	32.9 µM (active)	30.2 µM (active)	35.8 µM (active)	32.5 µM (active)
O=C(Oc1ccc(Br)cc1)N1CCN2CCC1CC2	inactive	inactive	inactive		inactive	inactive	inactive			inactive	inactive	inactive	inactive							
N#CC(Br)Br	inactive	inactive	inactive		inactive	inactive	inactive			inactive	inactive	inactive	inactive							
CS(=O)(=O)NC(=O)c1cc(Oc2ccc(C(F)(F)F)cc2Cl)ccc1[N+](=O)[O-]	inactive	inactive	inactive		inactive	inactive	inactive			inactive	inactive	inactive	inactive							
Nc1ccc(Oc2ccc(N)cc2)cc1	inactive	inactive	inactive		inactive	inactive	inactive			inactive	inactive	inactive	inactive							
CC(C)(C)OOC(=O)c1ccccc1				20 µM (active)			inactive			inactive		inactive	inactive	32.9 µM (active)	7.15 µM (active)	30.9 µM (active)	11.9 µM (active)	35.1 µM (active)		
CC(O)CCO (stereo not given)	inactive	inactive	inactive		inactive	inactive	inactive			inactive	inactive	inactive	inactive							
CCC(C)c1ccc(O)cc1 (stereo not given)	inactive	inactive	inactive		inactive	inactive	inactive			inactive	inactive	inactive	inactive							
CC(C)(OOC(C)(C)c1ccccc1)c1ccccc1		inactive		38.1 µM (active)			inactive			inactive		inactive	inactive	28.8 µM (active)	15.4 µM (active)	29.1 µM (active)		20 µM (active)		
OCCOCCO	inactive	inactive	inactive		inactive	inactive	inactive			inactive	inactive	inactive	inactive							
CCCCCOC(=O)c1ccccc1C(=O)OCCCCC	inactive	inactive	inactive			inactive	inactive			inactive	inactive	inactive	inactive	4.45 µM (active)						
COP(=S)(OC)SCN1C(=O)c2ccccc2C1=O	inactive	inactive	inactive		inactive	inactive	inactive			inactive	inactive	inactive	inactive							
OCCCBr	inactive	inactive	inactive		inactive	inactive	inactive			inactive	inactive	inactive	inactive							
CC(C)N(Cc1ccccc1)C(=O)C(C)(C)C	inactive	inactive	inactive		inactive	inactive	inactive			inactive	inactive	inactive	inactive							
O=C(N[C@H](c1ccccc1)[C@@H]1CN2CCC1CC2)c1c(Cl)ccc(C(F)(F)F)c1Cl	inactive	inactive	inactive		inactive	inactive		49 µM (active)	44.6 µM (active)		inactive								49.6 µM (active)	47.9 µM (active)
